Laboratory results from the supplement of paper PMC8728848.
Only a selection was taken, and the strongest signals are over-represented in it overall.

Experiments:
Test in all cases: glycan array binding signal (z-score within array); higher = stronger binding
Settings in all cases: glycan notation: IUPAC condensed, linker removed
[1] = molecular target: Gal(b1-4)GlcNAc(b1-3)Gal(b1-4)GlcNAc(b1-2)Man(a1-3)[Gal(b1-4)GlcNAc(b1-3)Gal(b1-4)GlcNAc(b1-2)Man(a1-6)]Man(b1-4)GlcNAc(b1-4)GlcNAc
How it was run: (§1)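 Glycan array data came from 3228 arrays in the Consortium for Functional Glycomics database, and only arrays with an available protein sequence were kept. Glycan names were put into IUPAC-condensed notation, and columns mapping to the same glycan were averaged. The binding signal is a within-array Z-score, averaged across arrays of one protein sequence run at different concentrations or buffers and across linkers. A negative Z-score can be read as non-binding.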

[2] = molecular target: Gal(b1-4)GlcNAc(b1-3)Gal(b1-4)GlcNAc(b1-2)Man(a1-3)[Gal(b1-4)GlcNAc(b1-3)Gal(b1-4)GlcNAc(b1-2)Man(a1-6)]Man(b1-4)GlcNAc(b1-4)[Fuc(a1-6)]GlcNAc
How it was run: as §1

[3] = molecular target: Gal(b1-4)GlcNAc(b1-3)Gal(b1-4)GlcNAc(b1-2)[Gal(b1-4)GlcNAc(b1-3)Gal(b1-4)GlcNAc(b1-6)]Man(a1-6)[Gal(b1-4)GlcNAc(b1-3)Gal(b1-4)GlcNAc(b1-2)Man(a1-3)]Man(b1-4)GlcNAc(b1-4)[Fuc(a1-6)]GlcNAc
How it was run: as §1

[4] = molecular target: Gal(b1-4)GlcNAc(b1-3)Gal(b1-4)GlcNAc(b1-3)Gal(b1-4)GlcNAc(b1-2)Man(a1-3)[Gal(b1-4)GlcNAc(b1-3)Gal(b1-4)GlcNAc(b1-3)Gal(b1-4)GlcNAc(b1-2)Man(a1-6)]Man(b1-4)GlcNAc(b1-4)GlcNAc
How it was run: as §1

[5] = molecular target: Gal(b1-4)GlcNAc(b1-3)Gal(b1-4)GlcNAc(b1-3)Gal(b1-4)GlcNAc(b1-2)[Gal(b1-4)GlcNAc(b1-3)Gal(b1-4)GlcNAc(b1-3)Gal(b1-4)GlcNAc(b1-6)]Man(a1-6)[Gal(b1-4)GlcNAc(b1-3)Gal(b1-4)GlcNAc(b1-3)Gal(b1-4)GlcNAc(b1-2)Man(a1-3)]Man(b1-4)GlcNAc(b1-4)[Fuc(a1-6)]GlcNAc
How it was run: as §1

[6] = molecular target: Gal(b1-4)GlcNAc(b1-3)Gal(b1-4)GlcNAc(b1-3)[Gal(b1-4)GlcNAc(b1-3)Gal(b1-4)GlcNAc(b1-6)]GalNAc
How it was run: as §1

[7] = molecular target: Gal(b1-4)GlcNAc(b1-3)Gal(b1-4)GlcNAc(b1-6)[Gal(b1-3)]GalNAc
How it was run: as §1

[8] = molecular target: Gal6S(b1-4)GlcNAc6S
How it was run: as §1

[9] = molecular target: GlcNAc(b1-2)Man(a1-3)[GlcNAc(b1-2)Man(a1-6)]Man(b1-4)GlcNAc(b1-4)[Fuc(a1-6)]GlcNAc
How it was run: as §1

[10] = molecular target: GlcNAc(b1-3)Gal(b1-4)GlcNAc(b1-2)Man(a1-3)[GlcNAc(b1-3)Gal(b1-4)GlcNAc(b1-2)Man(a1-6)]Man(b1-4)GlcNAc(b1-4)GlcNAc
How it was run: as §1

[11] = molecular target: GlcNAc(b1-3)Gal(b1-4)GlcNAc(b1-3)Gal(b1-4)GlcNAc(b1-2)Man(a1-3)[GlcNAc(b1-3)Gal(b1-4)GlcNAc(b1-3)Gal(b1-4)GlcNAc(b1-2)Man(a1-6)]Man(b1-4)GlcNAc(b1-4)GlcNAc
How it was run: as §1

[12] = molecular target: GlcNAc(b1-3)Gal(b1-4)GlcNAc(b1-3)Gal(b1-4)GlcNAc(b1-2)Man(a1-3)[GlcNAc(b1-3)Gal(b1-4)GlcNAc(b1-3)Gal(b1-4)GlcNAc(b1-2)Man(a1-6)]Man(b1-4)GlcNAc(b1-4)[Fuc(a1-6)]GlcNAc
How it was run: as §1

[13] = molecular target: GlcNAc(b1-3)Gal(b1-4)GlcNAc(b1-3)Gal(b1-4)GlcNAc(b1-2)[GlcNAc(b1-3)Gal(b1-4)GlcNAc(b1-3)Gal(b1-4)GlcNAc(b1-6)]Man(a1-6)[GlcNAc(b1-3)Gal(b1-4)GlcNAc(b1-3)Gal(b1-4)GlcNAc(b1-2)Man(a1-3)]Man(b1-4)GlcNAc(b1-4)[Fuc(a1-6)]GlcNAc
How it was run: as §1

[14] = molecular target: Man(a1-2)Man(a1-6)[Man(a1-3)]Man(a1-6)[Man(a1-2)Man(a1-2)Man(a1-3)]Man
How it was run: as §1

[15] = molecular target: Neu5Ac(a2-3)Gal(b1-3)GalNAc(b1-4)[Neu5Ac(a2-8)Neu5Ac(a2-3)]Gal(b1-4)Glc
How it was run: as §1

[16] = molecular target: Neu5Ac(a2-3)Gal(b1-3)GlcNAc6S
How it was run: as §1

[17] = molecular target: Neu5Ac(a2-3)Gal(b1-3)]Neu5Ac(a2-3)Gal(b1-4)]GlcNAc
How it was run: as §1

[18] = molecular target: Neu5Ac(a2-3)Gal(b1-4)GlcNAc(b1-6)[Gal(b1-3)]GalNAc
How it was run: as §1

[19] = molecular target: Neu5Ac(a2-6)GalNAc(b1-4)GlcNAc
How it was run: as §1

[20] = molecular target: Neu5Ac(b2-6)Gal(b1-4)GlcNAc
How it was run: as §1

[21] = molecular target: Neu5Ac(b2-6)GalNAc
How it was run: as §1

[22] = molecular target: Neu5Gc(a2-3)Gal(b1-4)GlcNAc(b1-3)Gal(b1-4)GlcNAc(b1-2)Man(a1-3)[Neu5Gc(a2-3)Gal(b1-4)GlcNAc(b1-3)Gal(b1-4)GlcNAc(b1-2)Man(a1-6)]Man(b1-4)GlcNAc(b1-4)GlcNAc
How it was run: as §1

[23] = molecular target: Neu5Gc(a2-8)Neu5Gc(a2-3)Gal(b1-4)GlcNAc
How it was run: as §1

B1: InvD YPIII (Yersinia pseudotuberculosis), B1JSC0 (protein)
chain: MIKYFSFFKKPEPIVGILPNRQSHHILPTHIRRVAWGTLLLQLFIPLSVSFSPAIAAMKASKADTMVSYSSTEPYVLGSGETVAMVAKKYGITVDELKKINIYRTFSRPFTALTTGDEIDIPRKASPFSVDNNKDNRLSVENTLAGHAVAGATALSNGDVAKSGERMVRSAASNEFNNSAQQWLSQFGTARVQLNINDDFHLDGSAADVLIPLYDNEKSILFTQLGARNKDSRNTVNMGAGVRTFQGNWMYGANTFFDNDLTGKNRRIGVGAEAWTDYLKLSANNYFGITDWHQSRDFIDYNERPANGYDLRAEAYLPSYPQLGGKAMYEKYRGDDVALFGKDNRQKNPHAITAGVNYTPIPLVTIGAEHRAGKGGQNDSNINFQLNYRLGETWQSHIDPSAVAASRTLAGSRYDLVERNNHIVLDYQKQNLVRLSLPDSLAGDPFSQLSVTAQVTATHGLERIDWQSAELMAAGGVLKQTSKNGLEITLPEYQMNRTGGNSYILNAIAYDTQGNASSQASMLITVNAQKINIANSTLVAVPINIEANNSDTSVVTLTLKDDNNIPVTGQDVTFLSPLGTLSAMTDSGNGVYTATLTAGTVSGTTAVSSNINGSALDMTPATVTLNGNSGELSITHSMLVAAPVNIEANGSDTSVVTLTLRDSNNNPVTGQTVTFAGTLGTLGAVTEGSSGVYTATLTAGIMVGTSSITASVNSTALGVTPATVTLNGDSGNLSTTNSTLVAAPVNIEANSSDTSVVTLTLRDNNNNPVTGQTVVFTSTLGTLGNVTEQASGVYTATLTAGTVSGVASLSVSVGGNALGVTPATVTLNGDSGNLSTTNSTLVAAPVNIEANSSDTSVVTLTLRDNNNNPVTGQTVNFAGTLGTLGTVSEGSSGVYTTTLTAGTVAGVASLSVNVGGNALGVTPATVTLNGNSGNLSATNSTLVAAPVNIEANSSDTSVVTLTLRDNNNNPVTGQTVAFTSTLGTLGNVTEQASGVYTATLTAGTVSGVASLSVSVNSNALGVTPATVTLNGDSGNLSTTNSTLVAAPVNIEANSSDTSVVTLTLRDNNNNPVTGQTVAFTSTLGTLGNVTEQASGLYTATLTAGTVSGVASLSVNVGGNALGVTPATVTLNGDSGNLSATNSTLVAAPVNIEANSSDTSVVTLTLRDNNNNPVTGQTVAFTSTLGTLGNVTEQASGLYTATLTAGTVSGVASLSVNVGGTALGVTPATVTLNGDSGNLSTTNSTLVAAPVNIEANSSDTSVVTLTLRDNNNNPVTGQTVAFTSTLGTLGNVTEQASGLYTATLTAGTVSGVASLSVSVNSTALGVTPATVTLNGDSGNLSTTNSTLVAAPVNIEANSSDTSVVTLTLRDNNNNPVTGQTVAFTSTLGTLGNVTEQASGVYTATLTAGTVAGVASLSVNVGGNALGVTPATVTLNGDSGNLSTTNSTLVAAPVNIEANSSDTSVVTLTLRDNNNNPVTGQTVAFTSTLGTLGNVTEQASGVYTATLTAGTVSGVASLSVSVGSSALGVTPATVTLNGDSGNLSTTNSTLVAAPVNIEANNSDTSVVTLTLRDNNNNPVTGQTVAFTSTLGTLGNVTEQASGVYTATLTAGTVSGVASLSVSVNSNALGVTPATVTLNGDSGNLSTTNSTLVAAPVNIEANSSDTSVVTLTLRDNNNNPVTGQTVVFTSTLGTLGNVTEQASGLYTATLTAGTVSGVASLSVSVGGNALGVTGNITLAPGALDAARSILAVNKPSINADDRIGSTITFTAQDAQGNAITGLDIAFMTDLENSQIMTLVDHNDGTYTANINGTQTGIANIAVQSSGATIAGLAATMVTITPGAWNTTQATPVMTVALPITTCQSSSGVYKRYYIGIVTHELYDNYGNEISGILTYNLGAGRYTTVTSQNSSVSGSNGLTRRSNSPVSHFILTSDAYTSQAACYAERIANVNVTITVTAITDDFKTSAVNKVFILGTGSN
[1]
  glycan array binding signal (z-score): 10.1
[2]
  glycan array binding signal (z-score): 2.01
[3]
  glycan array binding signal (z-score): 1.88
[4]
  glycan array binding signal (z-score): 1.59
[5]
  glycan array binding signal (z-score): 1.62
[6]
  glycan array binding signal (z-score): 1.71
[7]
  glycan array binding signal (z-score): 1.51
[8]
  glycan array binding signal (z-score): -0.131
[9]
  glycan array binding signal (z-score): 0.422
[10]
  glycan array binding signal (z-score): -0.006
[11]
  glycan array binding signal (z-score): 5.11
[12]
  glycan array binding signal (z-score): 2.68
[13]
  glycan array binding signal (z-score): 4.27
[14]
  glycan array binding signal (z-score): -0.216
[15]
  glycan array binding signal (z-score): -0.165
[16]
  glycan array binding signal (z-score): -0.22
[17]
  glycan array binding signal (z-score): 0.034
[18]
  glycan array binding signal (z-score): 0.162
[19]
  glycan array binding signal (z-score): -0.312
[20]
  glycan array binding signal (z-score): -0.095
[21]
  glycan array binding signal (z-score): 0.163
[22]
  glycan array binding signal (z-score): 0.122
[23]
  glycan array binding signal (z-score): -0.373
